# From PubChem BioAssay
# PTHR1 ag: PTHR1 (human) receptor agonism | Potency, µM (highest dose often 115 µM), without a hit: at the top dose activation, hits mostly activators | Q03431 | HEK293 GP2 PTHR1 cells, GloSensor cAMP luminescence, 1 h | hit rate 0.075% among 410,000; note: nearly all actives have a fitted effect of over 55% in size
# Target sequence (Q03431 whole entry, looked up): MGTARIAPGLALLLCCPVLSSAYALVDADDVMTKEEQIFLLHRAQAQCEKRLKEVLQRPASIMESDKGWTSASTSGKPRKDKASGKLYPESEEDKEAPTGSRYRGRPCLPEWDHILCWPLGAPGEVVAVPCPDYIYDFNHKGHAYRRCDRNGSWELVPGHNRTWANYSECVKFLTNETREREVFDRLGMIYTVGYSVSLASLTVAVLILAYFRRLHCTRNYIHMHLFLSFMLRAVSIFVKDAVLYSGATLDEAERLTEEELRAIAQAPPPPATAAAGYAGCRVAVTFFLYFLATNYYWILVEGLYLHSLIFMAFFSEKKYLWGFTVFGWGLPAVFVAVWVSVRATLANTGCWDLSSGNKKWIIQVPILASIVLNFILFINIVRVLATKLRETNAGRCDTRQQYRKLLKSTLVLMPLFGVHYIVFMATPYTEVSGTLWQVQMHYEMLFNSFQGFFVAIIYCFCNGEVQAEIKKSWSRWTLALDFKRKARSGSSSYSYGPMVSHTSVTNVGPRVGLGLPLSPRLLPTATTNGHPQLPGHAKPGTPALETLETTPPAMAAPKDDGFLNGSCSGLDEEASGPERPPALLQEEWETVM
#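 HEK-293-derived GP2 cells expressing PTHR1 and a GloSensor cAMP reporter, 3,000/well, plated overnight, given luciferin plus IBMX (each 0.5 mM as added) for 1 h at 37 °C, then compound for 1 h at 37 °C. Luminescence was read after 15 min at room temperature.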
# GLP1R inv ag: inverse agonists of human GLP-1 receptor. hit rate 1.6% among 410,000. HEK293 GLP-1R CRE-luciferase, luminescence, 24 h; GLP-1R form is constitutively active. AID 624417. Potency, µM (top dose mostly 38.3 µM), for the others: top-dose activity change, negative = inhibition, hits mostly inhibitors. P43220; note: % is set by controls: 0 for no effect and ±100 for the full control effect; nearly all actives have a fitted effect of over 55% in size
#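 HEK293 cells stably co-expressing constitutively active GLP-1R and a cAMP-responsive luciferase reporter were seeded in DMEM with 10% Nu serum, given compounds after 12 h, and incubated 24 h at 37 deg C. Luminescence was then read.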
# GLP-1R agonist: GLP-1 receptor (human) agonism; HEK293 GLP-1R CRE-luciferase, luminescence, 4-6 h; cells express a hypersensitive GLP-1R form; AID 624172; Potency, µM (top dose mostly 45.6 µM), without a hit: at the top dose activation, hits mostly activators; hit rate 0.007% among 380,000; note: % of control where 0% means no effect
# GLP1R cytotox: cytotoxicity counter-screen for GLP-1 receptor inverse agonists; Potency, µM (series often up to 38.3 µM), for inactives: top-dose activity change, negative = inhibition, most hits filed as inhibitors; HEK293 cAMP-luciferase reporter cells, luminescence, 24 h; hit rate 0.13% among 410,000; AID 624418;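 note: loss of luciferase light is scored as toxicity; % is set by controls: 0 for no effect and ±100 for the full control effect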
#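 To flag toxic compounds, the library was rerun on cells for 24 hr at 37 deg C and 5% CO2. Viability-linked luminescence was captured 12 min after adding luciferase detection reagent.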
# * = called active by the depositor; i = inactive; ? = inconclusive; . = not tested or not shown; [ ] = another dose, or the depositor's remark. The list is not random: actives were taken first. Their share in the collection is about 1.7%. Calls come from the whole dose curve; as a rule, active = well fitted curve in the direction sought with a large enough effect; inconclusive = small, poorly fitted or top-dose-only effect, or another doubt; inactive = no such curve, though single readings can be large; an effect the other way counts as inactive or inconclusive. Potency is the fitted concentration of half-maximal effect.
SMILES,PTHR1 ag,GLP1R inv ag,GLP-1R agonist,GLP1R cytotox
COc1ccc(-c2csc(C(C)(O)c3cccc(OC)c3)n2)cc1 (configuration not stated),-28%,10µM*,4%,0%
Cc1cccc(-n2ncc3c(N4CCCCCC4)ncnc32)c1,-45%,-14%,.,1%
COc1ccc(N(Cc2cccs2)C(=O)Nc2cccc(Cl)c2)cc1,-69%,10µM*,.,-1%
CC(=O)c1ccc(N2CCN(C(=O)c3ccc(Cn4c(=O)[nH]c5ccccc5c4=O)cc3)CC2)cc1,i,-4%,.,0%
Cc1ccn2c(NC3CCCCC3)c(-c3cccc(-c4cccc(Cl)c4)c3)nc2c1,i,4µM*,-4%,?
COc1ccc(-c2cc(C(F)(F)F)nc(NCCc3ccccc3)n2)cc1OC,-5%,19%,2%,1%
CCN(CC(O)COc1ccc(OCC(O)CN(CC)C2CCCCC2)cc1)C1CCCCC1 (configuration not stated),-5%,2.2µM*,1%,-19%
CCn1c(CNc2nc(-c3ccccc3)cs2)nnc1SCC(=O)NCc1ccccc1,-9%,11µM*,1%,-22%
COc1cccc(CN2CCC(N(CCc3ccccc3)Cc3ccccc3)CC2)c1OC,i,10µM*,-9%,-1%
COc1ccc(C2N(c3ccc(Cl)cc3)N=C(C(C)=O)N(C)N2C(C)=O)cc1 (configuration not stated),i,10µM*,9%,16%
Cc1cc(N/N=C/c2ccc(F)cc2)nc(NCc2ccccc2)n1,0%,?,5%,?
CC(C)C1=NN(C(=O)c2ccccc2)C(O)(C(C)(C)C)C1 (configuration not stated),i,13µM*,-14%,?
Cc1cnc(C(=O)O)c[n+]1[O-],.,.,-1%,.
Cc1cc(-c2ccc(N=Nc3ccc4c(S(=O)(=O)O)cc(S(=O)(=O)O)c(N)c4c3O)c(C)c2)ccc1N=Nc1ccc2c(S(=O)(=O)O)cc(S(=O)(=O)O)c(N)c2c1O,.,.,-3%,.
O=C(Cn1c(=O)n(Cc2ccc(C(=O)NCc3ccc4c(c3)OCO4)cc2)c(=O)c2ccccc21)Nc1cccc(Cl)c1,i,0%,0%,-14%
O=C(COc1ccc(/C=N/NS(=O)(=O)c2ccccc2)cc1)NCc1ccccc1,i,-9%,-8%,-19%
Cc1nnc(SCC(=O)Nc2nc(-c3ccccc3)cs2)n1N,-8%[57.5 µM],0%,-9%,2%
CCc1ccc2[nH]c(=O)c(CN(CCN(C)C)C(=O)Nc3ccccc3)cc2c1,-17%[57.5 µM],8.9µM*,3%,-24%
C#C[C@]1(OC(C)=O)CC[C@H]2[C@@H]3CCC4=C/C(=N/O)CC[C@@H]4[C@H]3CC[C@@]21CC,.,.,-1%,.
CCCCN(S(=O)(=O)c1ccccc1)S(=O)(=O)c1ccccc1,-18%,10µM*,18%,-5%
CCCCCN1CSC(=S)N(Cc2ccccc2)C1,i,13µM*,0%,?
S=C1NCCc2ccc(Cl)cc2C1c1ccccc1 (configuration not stated),i,11µM*,-6%,?
CCc1cccc(CC)c1NC(=S)NCCc1c(C)[nH]c2ccc(C)cc12,25%,7.9µM*,-1%,-14%
O=C(COc1cccc(NC(=O)c2cccc([N+](=O)[O-])c2)c1)c1ccc(Br)cc1,-12%[57.5 µM],3.2µM*,-16%,-19%
Cc1cc(C)c2c(N)c(C(=O)Nc3ncc(C)s3)sc2n1,-15%[57.5 µM],1.3µM*,-27%,247%
SMILES,PTHR1 ag,GLP1R inv ag,GLP-1R agonist,GLP1R cytotox
O=C(Nc1ccc(NC(=O)c2ccc(Cl)c(S(=O)(=O)N3CCOCC3)c2)cc1)c1ccccc1,i,-5%,-1%,1%
Cc1ccnc(NC(=O)CCC(=O)c2cccs2)c1,-26%,5.6µM*,-5%,3%
COc1cc(Cn2c3ccc(NC(=O)CCc4cccnc4)cc3c(=O)n2C)ccc1F,i,-1%,3%,4%
O=C(Cc1ccc(Br)cc1)Nc1cccc(S(=O)(=O)N2CCCCC2)c1,-51%,10µM*,2%,-7%
Cc1cccc(C(C)C)c1NC(=O)CN(C)Cc1cccc(F)c1,-23%,?,-5%,4%
Cc1cccc(OCC(=O)Nc2c(C)ccc3nsnc23)c1C,i,?,.,2%
O=C(O)c1ccc(N/N=C/c2c(F)cccc2Cl)cc1,-40%,5µM*,-5%,-2%
COC(=O)c1[nH]c2ccc(C)cc2c1NC(=O)CN1CCN(c2ccccc2)CC1,i,10µM*,0%,?
Cc1cc(C)c2nc(N3CCC(C(=O)NCCCN4CCCCC4)CC3)sc2c1,-9%[57.5 µM],3.2µM*,-20%,?
COc1ccccc1C(CCNCc1ccc(N(C)C)cc1)c1ccc(OC(C)C)cc1 (configuration not stated),-18%,?,0%,?
COC(=O)Cc1c(O)ccn(CCc2c[nH]c3ccccc23)c1=O,-10%,15%,3%,5%
Brc1ccc(-c2nnc(-c3ccccc3)c(N3CCSCC3)n2)cc1,-1%,8.9µM*,-27%,3%
Cc1ccc(Oc2ncccc2/C=N/OCc2ccc(Cl)c(Cl)c2)cc1,-22%,10µM*,-8%,0%
NC(=O)C1c2ccccc2CCc2ccccc21,.,.,4%,.
COc1ccc(C2c3ccc4ccccc4c3Oc3ncn(CCO)c(=N)c32)cc1 (configuration not stated),-12%,?,14%,-26%
Cc1ccc(S(=O)(=O)N2[C@@H](c3ccc(C(C)(C)C)cc3)C(C(=O)O)=CC[C@H]2c2ccc(C(C)C)cc2)cc1,-96%,3.2µM*,-3%,?
CC(C)(C)N(Cc1ccccc1)C(=O)CCc1ccccc1,-33%,22µM*,5%,14%
CCCCS/C(N)=N/N=C/c1cc(C)ccc1O,i,10µM*,35%,-14%
Cc1ccc2nc(N3CCN(c4cccc(Cl)c4)CC3)c(-n3nc(C)cc3C)nc2c1,-13%,?,.,-5%
COc1ccc(-n2cc(-c3ccccc3)c3c(NC4CCCC4)ncnc32)cc1,-21%,1.8µM*,.,1%
Cc1cccc(NC(=O)NC(C)CCc2ccccc2)c1 (configuration not stated),-16%,10µM*,12%,-13%
COc1ccc(Cc2nc3c4cnn(-c5ccccc5Br)c4ncn3n2)cc1,i,7%,.,-17%
COc1cc(NC(=O)c2nccnc2N)cc(C(=O)Nc2cccc(C(F)(F)F)c2)c1,-7%,-6%,-9%,13%
